# Results from the supplement of paper PMC6555819.
# Tests used:
# Test in all cases: PBM binding z-score (relative to random genomic background probes); higher = stronger binding; sequences stand for … in GC…GCGATTGACAGCGTAGAATGAAGG
# [1] = test system: FXR:RXRa (NR concentration 270 nM, RXRa partner concentration 90 nM)
# Method in brief: (§1)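 Each nuclear receptor dimer, without ligand, was incubated for 1 h on custom Agilent 4×180K protein-binding microarrays. Binding was detected with antibodies against each partner (one per run), and scanned fluorescence was regression-normalized. The binding z-scores are referenced to random human genomic background probes.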
# [2] = test system: LXRa:RXRa (NR concentration 270 nM, RXRa partner concentration 90 nM)
# Method in brief: as §1
# [3] = test system: LXRa homodimer (NR concentration 270 nM)
# Method in brief: as §1
# [4] = test system: LXRb:RXRa (NR concentration 270 nM, RXRa partner concentration 90 nM)
# Method in brief: as §1
# [5] = test system: LXRb homodimer (NR concentration 270 nM)
# Method in brief: as §1
# [6] = test system: PPARa:RXRa (NR concentration 270 nM, RXRa partner concentration 90 nM)
# Method in brief: as §1
# [7] = test system: PPARg:RXRa (NR concentration 180 nM, RXRa partner concentration 90 nM)
# Method in brief: as §1
# [8] = test system: PPARg:RXRa 270nM:90nM, anti-RXR (NR concentration 270 nM, RXRa partner concentration 90 nM)
# Method in brief: as §1
# [9] = test system: PPARg:RXRa 30nM:10nM, anti-RXR (NR concentration 30 nM, RXRa partner concentration 10 nM)
# Method in brief: as §1
# [10] = test system: PPARg:RXRa 90nM:30nM, anti-RXR (NR concentration 90 nM, RXRa partner concentration 30 nM)
# Method in brief: as §1
# [11] = test system: PPARg:RXRa DBDmut IVT, anti-RXR (DBD mutation: RXRa K156A/R161A, NR concentration 270 nM, RXRa partner concentration 90 nM)
# Method in brief: as §1
# [12] = test system: PPARg:RXRa IVT, anti-PPARg (NR concentration 270 nM, RXRa partner concentration 90 nM)
# Method in brief: as §1
# [13] = test system: PPARg DBDmut:RXRa IVT, anti-PPARg (DBD mutation: PPARg1 K132A/R137A, NR concentration 270 nM, RXRa partner concentration 90 nM)
# Method in brief: as §1
# [14] = test system: PPARg DBDmut IVT, anti-PPARg (DBD mutation: PPARg1 K132A/R137A, NR concentration 270 nM)
# Method in brief: as §1
# [15] = test system: PPARg homodimer (NR concentration 180 nM)
# Method in brief: as §1
# [16] = test system: PXR:RXRa (NR concentration 270 nM, RXRa partner concentration 90 nM)
# Method in brief: as §1
# [17] = test system: PXR homodimer (NR concentration 270 nM)
# Method in brief: as §1
# [18] = test system: RARa homodimer (NR concentration 270 nM)
# Method in brief: as §1
# [19] = test system: RARb:RXRa (NR concentration 270 nM, RXRa partner concentration 90 nM)
# Method in brief: as §1
# [20] = test system: RARa:RXR (NR concentration 270 nM, RXRa partner concentration 90 nM)
# Method in brief: as §1
Sequence,PBM binding z-score [1],PBM binding z-score [2],PBM binding z-score [3],PBM binding z-score [4],PBM binding z-score [5],PBM binding z-score [6],PBM binding z-score [7],PBM binding z-score [8],PBM binding z-score [9],PBM binding z-score [10],PBM binding z-score [11],PBM binding z-score [12],PBM binding z-score [13],PBM binding z-score [14],PBM binding z-score [15],PBM binding z-score [16],PBM binding z-score [17],PBM binding z-score [18],PBM binding z-score [19],PBM binding z-score [20]
GACACAGGGTCAGCTAGAGGCCAGAGTATGGAAA,4.61,2.62,-0.521,2.32,-0.984,4.57,3.5,3.17,0.295,1.71,0.69,1.9,-0.301,-0.892,1.74,2.92,-0.286,-0.561,4.26,–
CGTCAAAGTTCAACTAAGGTAACTTAAAGCACGC,7.38,6.11,4.42,4.16,1.95,5.47,5.21,5.69,2.4,4.39,0.256,2.36,0.726,1.28,3.17,5.71,4.62,1.76,5.39,–
CGTCCAAGGTCAATGCTAGGTCACTGAAAGCATT,6.84,5.66,3.98,4.6,0.791,5.16,4.37,5.11,1.68,3.62,3.52,4.42,0.503,0.266,8.59,5.45,2.08,2.19,5.33,–
CGTCCAAGGTCAAGGTGAGTGAAAGAGACTCGAA,7.1,4.92,0.292,3.92,0.281,5.71,5.33,5.61,2.05,4.04,3.35,3.92,0.375,0.105,3.6,3.6,0.642,1.04,5.22,–
CGTCAAAGTTCAACTAATGTAACGTAAAGCACGC,7.05,6.09,4.93,4.21,2.34,4.77,4.72,5.26,2.95,4.56,0.546,1.56,0.963,2.3,3.42,4.97,5.1,2.42,5.23,–
CCTAGTTGGCCAAGGTCACACACGCTATAGGTAC,3.78,3.61,1.6,3.73,0.597,3.8,2.42,2.88,0.959,1.94,1.76,2.66,0.582,0.0264,2.66,3.85,1.93,1.5,3.8,–
CGTCCAAGGTCATAAGAGGTCAGTGAAGACAGAT,7.91,7.9,5.88,7.04,2.11,5.7,5.38,5.99,2.54,4.85,3.48,4.2,2.03,-0.112,7.68,7.11,7.52,4,5.47,–
CACACTAGGTCAAGAGGTCAAAGTCCGCTTCCCG,7.5,6.61,7.43,5.8,2.67,6.33,9.41,7.85,7.67,8.14,7.22,7.67,2.76,1.84,7.46,6.33,3.75,3.81,5.28,–
AATACAGGGTCACTGGGCCAGAGTAGGTACGAAT,6.75,5.6,1.01,4.21,0.418,6.23,8.71,6.98,3.69,5.91,4.06,5.96,1.16,2.2,3.2,–,0.0493,1.05,4.3,4.88
CCGACGGGGGCAGAAAGGTTACCATACCATCCGG,2.77,2.96,0.333,4.22,3.55,3.93,1.68,3.06,0.967,2.16,0.901,2.55,3.18,2.71,2.43,–,2.06,0.566,–,3.91
ATCTCTAGGTAAAGGTCAGTGAAAGATCGATAGA,3.48,3.55,1.74,3.42,1.54,4.32,6.77,6.29,4.39,6.41,3.45,4.2,1.29,1.49,3.73,3.35,1.1,2.88,4.53,–
TCTCGGAGGTCACGAAGGTCAGAGCTTTCCAGAG,7.49,6.31,3.52,5.6,0.683,6.27,7.7,7.54,4.57,6.59,4.48,6.17,0.14,-0.128,4.35,–,9.02,1.11,–,6.63
ATACCAAGGTTATCGTGAGGTCGTTGATACTAAC,3.14,4.42,2.28,2.93,0.533,2.77,1.24,1.56,0.633,1.07,0.718,1.31,1.06,0.559,1.6,4.73,2.85,1.45,2.47,–
CGTCCAAGGTCAGAGAGGTCATTGAATGCCGAGT,6.84,6.1,6.22,5.74,0.491,6.01,4.47,5.05,1.68,3.33,2.72,3.6,0.144,-1.01,2.82,–,13.6,0.848,–,6.68
TGTCAGAGTTCAAAGGTAACGTAAGTATCCACAC,7.14,6.58,4.05,4.65,1.22,5.88,7.19,6.65,3.88,5.98,0.11,3.16,0.991,1.01,2.95,–,5.44,-0.164,4.47,7.02
ATATGTAGGTAACATCCGGGTCATTCAGGCTATG,1.82,2.79,0.798,2.48,0.596,4.36,5.15,4.17,1.8,3.15,6.71,7.04,2.61,1.59,1.75,3.14,2.16,0.771,1.66,–
TAGCCTAGGTCATTCAGGGGCCAGAATAGAAAGC,4.69,3.94,0.569,3.21,1.34,3.9,2.33,2.29,0.331,1.44,1.69,2.95,-0.139,0.318,1.44,2.48,0.043,-0.355,4,–
AATACAGGGTCACTAGGCCCGAGTAGGTACGAAT,6.16,4.62,0.516,3.53,0.618,5.37,6.32,5.26,2.34,4.04,2.32,4.28,2.04,0.859,1.77,2.94,0.0617,0.416,4.14,–
CCTAGCAGGCCAGGGTCACCCAAGCATTTCGCTT,2.7,1.95,-0.482,2.3,-1.1,3.82,1.34,2.02,-0.0989,1.43,-0.0206,1.79,-0.767,-1.42,1.59,3.36,-0.361,-0.318,3.12,–
TCTTGTAGATCAAAGGTTAAGACAGCCGAAGCCT,1.72,2.27,0.473,2.31,-0.101,4.74,8.11,8.23,7.63,8.39,2.1,3.94,1.03,0.9,1.28,2.12,-0.0752,0.276,1.91,–
GCTTACGGGTCAAAGGTTATAGTATGAATAGAAT,6.98,5.83,0.73,5.84,0.6,6.76,11.2,9.15,8.51,9.75,4.49,5.45,1.28,1.07,1.98,6.29,0.804,0.757,4.25,–
TCTAGTTGGTTACGGAGGTCACACACGACGGGTA,2.67,3.44,3.06,3.14,1.06,3.67,2.59,3.61,3.44,3.42,1.85,2.98,1.22,0.724,3.22,4.22,1.44,2.34,3.25,–
GATCCAGGGTCAGCTAGAGGCCAGAGTATGGAAA,4.42,2.62,-0.925,2.36,-1.4,4.38,3.24,3.15,0.349,1.66,0.393,1.96,-0.6,-0.817,1.89,3.27,-0.25,-0.417,4.24,–
CGAACGAGGTCAGAACAGGACAGTGAAGGATGAT,5.64,4.06,0.279,2.95,0.317,4.97,4.86,4.15,1.32,3.02,3.38,4.26,0.826,0.461,1.39,3.87,0.676,0.667,4.4,–
CGTCCAAGGTCAGATAGGTCAGTGAATGCCGAGT,5.44,3.81,1.77,3.45,0.397,4.33,2.66,3.09,0.662,1.9,1.9,2.41,-0.168,0.165,2.95,4.33,4.32,1.22,5.1,–
CTCGAAAGGTCGAGCTCAGGTGAGTATACCAAAC,5,3.57,-0.0751,3.02,-0.142,4.73,2.39,3.54,1.14,2.04,0.787,1.71,1.15,0.22,2.06,2.86,-0.325,0.256,4.2,–
CCTTACAGGTCAAGGTTATAGCACGGGTGGTACG,6.13,4.73,2.02,3.5,1.18,5.2,4.94,4.89,1.9,3.82,3.89,4.19,0.977,0.925,3.36,–,0.575,1.94,4.65,4.39
AGTCAAAGTTCATCTTGGTAACGTAAGATATGCT,6.87,5.48,5.97,4,2.25,4.58,6.07,6,3.31,5.53,0.418,2.63,0.383,1.1,2.64,4.92,6.26,1.55,4.95,–
ATCGAAAGGTCGAAGGTCAGTATACCCACCCGAA,5.6,4.68,1.05,4.53,0.966,5.61,6.96,6.43,3.83,5.97,0.724,3.24,0.938,0.568,2.47,5.13,0.812,1.68,4.54,–
GGAACGGGGGCAAGTTGATAGCAGAGTTTGATGG,3.27,2.87,0.913,4.45,7.1,4.02,3.2,4.52,2.09,3.58,4.41,5.53,10.8,12.6,2.77,–,2.97,2.02,3.54,2.7
